Assay [1] is described as follows: cAMP Responsive Elements (CRE) small molecule antagonists, cell-based qHTS assay: qHTS cell viability counter screen (AID 2060913). Also: nearly all actives have a fitted effect of over 40% in size. The note with it: CRE-bla HEK293T viability, CellTiter-Glo luminescence, 5 h; series mostly up to 92.4 µM. The procedure, abridged: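 Steps: cells plated and held 18 hrs at 37 C/5% CO2; compounds and NKH477 (0.25 uM final) added; 3 hrs incubation; reporter substrate read; CellTiter-Glo added to measure cytotoxicity by luminescence.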
Background: qHTS replaces the single test concentration by a dilution series.

Assay [2] in a line: cAMP Responsive Elements (CRE) small molecule agonists, cell-based qHTS assay: qHTS cell viability counter screen (AID 2060914). Also: nearly all actives have a fitted effect of over 50% in size. The note with it: CRE-bla HEK293T viability, CellTiter-Glo luminescence, 5 h; series mostly up to 92.4 µM. The procedure, abridged: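 Cells are seeded and incubated 18 h, treated with compounds in DMSO for 3 h, read for the bla reporter, then given CellTiter-Glo; luminescence is measured after 30 min at room temperature.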

Results filed as inconclusive are left out. Where a call stands in place of a potency, no number is given. Calls of active or inactive are those of the source. Calls follow the shape of the dose curve; as a rule, active = well fitted cell-killing curve with a large enough effect in the repeat runs; inconclusive = weak or mixed curves, or effect the other way; inactive = flat fitted curve, though single readings scatter.

Regarding `Nc1cc(C(=O)O)ccc1Cl`, the Potency result in assay [1] and in assay [2] was “inactive” in each case.

For the compound `Nc1ccc(-c2ccc(F)cc2)cc1`, the Potency entry in assay [1] and in assay [2] was “inactive” each time.

In the case of `CCCCCOC(=O)c1ccc(O)cc1`, the Potency entry in assay [1] and in assay [2] was “inactive” each time.

Consider `O=C(CCNNC(=O)c1ccncc1)NCc1ccccc1`, for which the Potency result in assay [1] and in assay [2] was “inactive” in each case.

Regarding `C=CN1CCCCCC1=O`, the Potency entry in assay [1] and in assay [2] was “inactive” each time.
